Assay results reported in PubChem BioAssay (Tox21).
Where “and” joins values, the source holds several entries; their conditions need not be identical. Equal values may be shown once. Where a structure was tested more than once in an assay, its records may differ in their call. Calls of active or inactive are those of the source. Unless noted, calls follow the shape of the dose curve; as a rule, active = well fitted curve in the direction sought with a large enough effect in the repeat runs; inconclusive = weak or mixed curves; inactive = no such curve, though single readings can be large; an effect the other way counts as inactive or inconclusive.

Experiments:
[1] = qHTS assay to identify small molecule antagonists of the glucocorticoid receptor (GR) signaling pathway - cell viability counter screen (AID 720693); also: nearly all actives have a fitted effect of over 55% in size; also: potency is read from the fitted curve at half-maximal effect
[2] = qHTS assay for identifying genotoxic compounds that show differential cytotoxicity against isogenic chicken DT40 cell lines with known DNA damage response pathways - wild type cell line (AID 743012); also: nearly all actives have a fitted effect of over 60% in size; also: potency is read from the fitted curve at half-maximal effect
Outline: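 Quantitative HTS on parental DT40 cells: 40 h compound treatment at 37 C/5% CO2, with viability then determined by CellTiter-Glo luminescence. Values serve as the DNA repair-proficient reference for differential cytotoxicity.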

[3] = qHTS assay for identifying genotoxic compounds that show differential cytotoxicity against isogenic chicken DT40 cell lines with known DNA damage response pathways - Rev3 mutant cell line (AID 743014); also: nearly all actives have a fitted effect of over 55% in size; also: potency is read from the fitted curve at half-maximal effect
[4] = qHTS assay for identifying genotoxic compounds that show differential cytotoxicity against isogenic chicken DT40 cell lines with known DNA damage response pathways - Rad54/Ku70 mutant cell line (AID 743015); also: nearly all actives have a fitted effect of over 60% in size; also: potency is read from the fitted curve at half-maximal effect
[5] = qHTS assay to identify small molecule antagonists of the androgen receptor (AR) signaling pathway - cell viability counter screen (AID 743033; also: nearly all actives have a fitted effect of over 45% in size; also: potency is read from the fitted curve at half-maximal effect)
[6] = qHTS assay to identify small molecule antagonists of the androgen receptor (AR) signaling pathway using the MDA cell line - cell viability counter screen (AID 743041; also: nearly all actives have a fitted effect of over 45% in size; also: potency is read from the fitted curve at half-maximal effect)
Outline: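 Cells were plated at 3,000 per well and left 5 h. Compounds in DMSO were then pinned in, followed by R1881. After 16 h at 37C, CellTiter-Fluor fluorescence gave viability.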

[7] = qHTS assay to identify small molecule antagonists of the thyroid receptor (TR) signaling pathway - cell viability counter screen (AID 743064); also: nearly all actives have a fitted effect of over 50% in size; also: potency is read from the fitted curve at half-maximal effect
Outline: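 GH3.TRE-Luc rat pituitary cells dosed after 4 hr plating, co-stimulated with T3 at 1 nM final, incubated 23.5 h at 37 C. Viability measured in the same wells by CellTiter-Fluor fluorescence after 30 min further at 37 C.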

[8] = qHTS assay to identify small molecule antagonists of the estrogen receptor alpha (ER-alpha) signaling pathway - cell viability counter screen (AID 743074; calls by dose curve;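 also: HEK293 cells carrying ER-alpha-UAS-bla reporter stimulated with 17beta-estradiol; nearly all actives have a fitted effect of over 45% in size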; also: potency is read from the fitted curve at half-maximal effect)
[9] = qHTS assay to identify small molecule antagonists of the estrogen receptor alpha (ER-alpha) signaling pathway using the BG1 cell line - cell viability counter screen (AID 743081);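 also: compound given together with 17beta-estradiol as the ER stimulus; nearly all actives have a fitted effect of over 45% in size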; also: potency is read from the fitted curve at half-maximal effect
[10] = target: Aromatase (Homo sapiens) (UniProt P11511); assay: qHTS assay to identify aromatase inhibitors (AID 743083); also: nearly all actives have a fitted effect of over 55% in size; also: potency is read from the fitted curve at half-maximal effect
Sequence of Aromatase (Homo sapiens) (P11511 whole entry, looked up): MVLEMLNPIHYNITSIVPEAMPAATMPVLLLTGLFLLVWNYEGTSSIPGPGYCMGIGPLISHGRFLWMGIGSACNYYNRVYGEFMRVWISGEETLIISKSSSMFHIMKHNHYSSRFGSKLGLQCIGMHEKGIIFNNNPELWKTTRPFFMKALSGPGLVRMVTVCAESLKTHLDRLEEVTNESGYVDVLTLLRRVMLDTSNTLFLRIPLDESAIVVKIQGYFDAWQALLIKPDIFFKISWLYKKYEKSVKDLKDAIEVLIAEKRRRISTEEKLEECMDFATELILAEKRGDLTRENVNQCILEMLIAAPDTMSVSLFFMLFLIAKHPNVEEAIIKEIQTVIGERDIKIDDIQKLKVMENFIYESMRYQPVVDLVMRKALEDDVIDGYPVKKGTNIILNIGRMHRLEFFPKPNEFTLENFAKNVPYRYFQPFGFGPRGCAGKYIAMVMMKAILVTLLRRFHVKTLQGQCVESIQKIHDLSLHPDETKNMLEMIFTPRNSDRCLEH

[11] = qHTS assay to identify small molecule antagonists of the thyroid receptor (TR) signaling pathway (AID 743065); also: nearly all actives have a fitted effect of over 55% in size; also: potency is read from the fitted curve at half-maximal effect
Outline: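 Antagonism measured as loss of luciferase signal in GH3 cells stably carrying a TRE-luciferase reporter, co-treated with compound and T3 (1 nM final) for 23.5 h at 37 C. Viability was read in the same well by CellTiter-Fluor.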

[12] = system: thyroid hormone receptor (rat, GH3 cells); assay: qHTS assay to identify small molecule agonists of the thyroid receptor (TR) signaling pathway (AID 743066; calls by dose curve; also: potency is read from the fitted curve at half-maximal effect)
[13] = target: Estrogen receptor (Homo sapiens) (UniProt P03372); assay: qHTS assay to identify small molecule agonists of the estrogen receptor alpha (ER-alpha) signaling pathway (AID 743075; calls by dose curve;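 also: HEK293 GripTite cells with ER-alpha and UAS-driven beta-lactamase reporter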; also: potency is read from the fitted curve at half-maximal effect)
Sequence of Estrogen receptor (Homo sapiens) (P03372 whole entry, looked up): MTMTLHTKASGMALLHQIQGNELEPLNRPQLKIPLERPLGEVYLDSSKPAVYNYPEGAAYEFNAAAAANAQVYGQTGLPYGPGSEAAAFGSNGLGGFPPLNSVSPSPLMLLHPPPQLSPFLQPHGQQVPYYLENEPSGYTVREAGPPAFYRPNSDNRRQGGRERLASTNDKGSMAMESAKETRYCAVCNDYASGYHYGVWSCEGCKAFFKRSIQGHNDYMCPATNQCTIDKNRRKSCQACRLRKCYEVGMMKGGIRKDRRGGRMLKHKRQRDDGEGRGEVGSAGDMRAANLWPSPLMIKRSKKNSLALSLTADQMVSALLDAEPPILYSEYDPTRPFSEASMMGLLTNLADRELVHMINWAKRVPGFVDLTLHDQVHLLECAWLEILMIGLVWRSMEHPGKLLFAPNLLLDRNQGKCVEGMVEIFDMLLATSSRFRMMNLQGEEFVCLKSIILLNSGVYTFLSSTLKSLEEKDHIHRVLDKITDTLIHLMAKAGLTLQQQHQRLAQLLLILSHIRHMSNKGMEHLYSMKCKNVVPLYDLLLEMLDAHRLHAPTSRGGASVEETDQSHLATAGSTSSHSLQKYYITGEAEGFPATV

[14] = target: Estrogen receptor (Homo sapiens) (UniProt P03372); assay: qHTS assay to identify small molecule agonists of the estrogen receptor alpha (ER-alpha) signaling pathway using the BG1 cell line (AID 743079); settings: BG1Luc4E2 cells, ERE-luciferase agonist, 22 h; activation: at 70.3 µM (top of the series) unless noted; also: nearly all actives have a fitted effect of over 20% in size; also: potency is read from the fitted curve at half-maximal effect
[15] = qHTS assay to identify small molecule antagonists of the estrogen receptor alpha (ER-alpha) signaling pathway using the BG1 cell line (AID 743080; calls by dose curve;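 also: BG1 cells stimulated with 17beta-estradiol alongside compound; nearly all actives have a fitted effect of over 25% in size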)
Outline: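 Endogenous full-length ER-alpha in BG1-Luc-4E2 cells drives a stably integrated 4×ERE luciferase gene; compounds were tested against 17beta-estradiol over 21.5 h, with luminescence and multiplexed viability fluorescence recorded.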

[16] = target: Androgen receptor (Homo sapiens) (UniProt P10275); assay: qHTS assay to identify small molecule antagonists of the androgen receptor (AR) signaling pathway (AID 743035; active = well fitted inhibition curve with a large enough effect in the signal ratio in the repeat runs, not every such curve was filed as active; inconclusive = weak or mixed curves, or effect the other way; inactive = no such curve, though single readings can be large or run the other way; the % refers to the signal ratio)
Sequence of Androgen receptor (Homo sapiens) (P10275 whole entry, looked up): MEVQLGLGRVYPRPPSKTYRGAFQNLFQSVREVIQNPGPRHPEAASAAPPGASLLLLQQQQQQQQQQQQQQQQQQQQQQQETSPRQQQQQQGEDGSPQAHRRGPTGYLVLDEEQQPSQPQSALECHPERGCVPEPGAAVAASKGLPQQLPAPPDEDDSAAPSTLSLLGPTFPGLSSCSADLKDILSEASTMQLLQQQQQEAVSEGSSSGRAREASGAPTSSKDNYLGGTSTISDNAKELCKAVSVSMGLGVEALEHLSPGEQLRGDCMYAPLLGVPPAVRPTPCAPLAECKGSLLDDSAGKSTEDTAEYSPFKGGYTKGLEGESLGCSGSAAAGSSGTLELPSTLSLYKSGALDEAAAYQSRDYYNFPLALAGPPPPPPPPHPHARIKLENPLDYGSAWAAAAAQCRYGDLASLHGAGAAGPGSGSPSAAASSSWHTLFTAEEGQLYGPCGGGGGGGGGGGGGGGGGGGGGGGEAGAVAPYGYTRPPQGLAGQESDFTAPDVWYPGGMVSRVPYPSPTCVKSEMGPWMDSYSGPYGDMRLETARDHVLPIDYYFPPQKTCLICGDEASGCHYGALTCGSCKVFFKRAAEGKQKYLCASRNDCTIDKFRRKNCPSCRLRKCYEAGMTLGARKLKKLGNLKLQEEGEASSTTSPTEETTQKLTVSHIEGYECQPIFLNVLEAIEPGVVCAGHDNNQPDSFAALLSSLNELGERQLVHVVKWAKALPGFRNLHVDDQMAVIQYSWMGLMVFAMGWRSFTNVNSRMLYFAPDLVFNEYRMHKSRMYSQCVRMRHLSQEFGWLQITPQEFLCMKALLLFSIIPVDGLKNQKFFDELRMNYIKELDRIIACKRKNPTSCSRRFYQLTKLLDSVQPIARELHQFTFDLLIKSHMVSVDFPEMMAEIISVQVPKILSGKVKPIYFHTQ
Outline: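 Cell line: GeneBLAzer AR-UAS-bla GripTite (HEK293). Stimulus: R1881 added after compound. Exposure: 16 h, 37C, 5% CO2. Readout: LiveBLAzer B/G FRET fluorescence after 2 h at room temperature.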

[17] = target: Androgen receptor (Homo sapiens) (UniProt P10275); assay: qHTS assay to identify small molecule agonists of the androgen receptor (AR) signaling pathway (AID 743036; active = well fitted activation curve with a large enough effect in the signal ratio in the repeat runs, with a control signal flat, not every such curve was filed as active; inconclusive = weak or mixed curves, or effect the other way; inactive = no such curve, though single readings can be large or run the other way; the % refers to the signal ratio)
Outline: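 AR-UAS-bla HEK293 cells, plated 4 h before dosing, were treated with compound for 16 h at 37C. beta-Lactamase reporter read after 2 h with LiveBLAzer B/G FRET substrate at room temperature.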

[18] = target: Androgen receptor (Homo sapiens) (UniProt P10275); assay: qHTS assay to identify small molecule agonists of the androgen receptor (AR) signaling pathway using the MDA cell line (AID 743040; also: potency is read from the fitted curve at half-maximal effect; as to all read-outs here: nearly all actives have a fitted effect of over 20% in size); settings: MDA-kb2 AR-luc cells, MMTV luciferase, 16 h; for activity change: at 70.3 µM (top of the series), stronger effect = higher value
Outline: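 Cells plated, 5 h at 37C/0% CO2; compound or DMSO pinned; 16 h at 37C; ONE-Glo added; luminescence measured after 30 min at room temperature. Reporter line: MDA-kb2 with MMTV-luciferase responsive to AR and GR.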

[19] = target: Androgen receptor (Homo sapiens) (UniProt P10275); assay: qHTS assay to identify small molecule antagonists of the androgen receptor (AR) signaling pathway using the MDA cell line (AID 743042; also: nearly all actives have a fitted effect of over 55% in size)
Outline: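 Antagonist mode: compounds plus R1881 agonist added to MDA-kb2 AR-luc cells, incubated 16 h at 37C. Luciferase reporter luminescence quantified, with multiplexed CellTiter-Fluor readout for cell viability.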

[20] = target: Estrogen receptor (Homo sapiens) (UniProt P03372); assay: qHTS assay to identify small molecule antagonists of the estrogen receptor alpha (ER-alpha) signaling pathway (AID 743069; active = well fitted curve in the direction sought with a large enough effect in the signal ratio in the repeat runs, not every such curve was filed as active; inconclusive = weak or mixed curves, or effect the other way; inactive = no such curve, though single readings can be large or run the other way; the % refers to the signal ratio)
Outline: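 ER-alpha-UAS-bla GripTite HEK293 line; 2% charcoal-stripped FBS overnight; plated, 4 hr 37C/5% CO2; cpd in DMSO + 17beta-estradiol, 18 hr 37C; LiveBLAzer B/G FRET substrate 2 hr RT; fluorescence intensity.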
% is scaled to controls: 0 for no effect and ±100 for the full control effect.

CC(C)(O)C#N
inactive: Potency [1] | Potency [2] | Potency [3] | Potency [4] | Potency [5] | Potency [6] | Potency [7] | Potency [8] | Potency [9] | Potency [10]

O=P(OCCCl)(OCCCl)OCCCl
inactive: Potency [1] | Potency [2] | Potency [3] | Potency [4] | Potency [5] | Potency [6] | Potency [7] | Potency [11] | Potency [12] | Potency [8] | Potency [9] | Potency [10]

O=[N+]([O-])c1ccc(Nc2ccccc2)cc1
inactive: Potency [12] | Potency [13]
active: Potency [1] 43.6 µM | Potency [2] 15.4 µM | Potency [3] 54.9 µM and 13.7 µM | Potency [4] 30.9 µM and 10.9 µM | Potency [5] 38.9 µM | Potency [6] 61.6 µM and 61.1 µM | Potency [7] 48.6 µM | Potency [11] 48.9 µM and 30.6 µM | Potency [9] 48.9 µM and 27.3 µM | Potency [10] 30.6 µM

Clc1cccc(Cl)c1
inactive: Potency [1] | Potency [2] | Potency [3] | Potency [4] | Potency [5] | Potency [6] | Potency [7] | Potency [11] | Potency [12] | Potency [8] | Potency [9] | Potency [10]

Nc1ccc([N+](=O)[O-])cc1N
active: Potency [2] 27.3 µM | Potency [4] 13.7 µM and 19.3 µM | Potency [7] 24.3 µM and 43.3 µM | Potency [11] 48.5 µM and 48.6 µM
43.2 µM (active) and inactive: Potency [3]
inactive: Potency [1] | Potency [5] | Potency [12] | Potency [10]

CC(C)=CC1C(C(=O)OCc2cccc(Oc3ccccc3)c2)C1(C)C (stereo not drawn)
inactive: Potency [1] | Potency [2] | Potency [4] | Potency [5] | Potency [6] | Potency [7] | Potency [11] | Potency [12] | Potency [8] | Potency [13] | Potency [14] | Potency [15] | Potency [9] | Potency [10]

S=c1[nH]c2ccccc2[nH]1
active: Potency [18] 3.86 µM
inactive: Potency [1] | Potency [2] | Potency [4] | Potency [5] | Potency [16] | Potency [17] | activity change [18] -1.99% | Potency [6] | Potency [19] | Potency [7] | Potency [11] | Potency [12] | Potency [8] | Potency [9] | Potency [10]

C[C@]12CC[C@H]3[C@@H](CCC4=CC(=O)CC[C@@H]43)[C@@H]1CC[C@@H]2O
inactive: Potency [1] | Potency [3] | Potency [5] | Potency [6] | Potency [7] | Potency [12] | Potency [8] | Potency [15] | Potency [9] | Potency [10]
active: Potency [2] 26.6 µM | Potency [11] 21.1 µM and 13.3 µM and 30.4 µM | Potency [13] 1.34 µM [inconclusive] and 268 nM [inconclusive] and 243 nM [inconclusive] | Potency [14] 106 nM and 59.6 nM and 108 nM

CCOP(=S)(OCC)SCn1c(=O)oc2cc(Cl)ccc21
active: Potency [2] 27.3 µM | Potency [4] 46.4 µM and 30.6 µM | Potency [11] 68.6 µM | Potency [10] 65.6 µM
inactive: Potency [1] | Potency [5] | Potency [6] | Potency [7] | Potency [12] | Potency [20] | Potency [8] | Potency [13] | Potency [14] | Potency [15] | Potency [9]

C[N+](C)(C)C
inactive: Potency [1] | Potency [2] | Potency [3] | Potency [4] | Potency [5] | Potency [6] | Potency [7] | Potency [12] | Potency [20] | Potency [8] | Potency [13] | Potency [15] | Potency [9] | Potency [10]
inactive and 49.1 µM (active): Potency [14]

O=[N+]([O-])/N=C1\NCCN1Cc1ccc(Cl)nc1
inactive and 5.31 µM (active): Potency [4]
inactive: Potency [1] | Potency [2] | Potency [5] | Potency [16] | Potency [17] | activity change [18] 0.161% and 4.01% and 0.695% | Potency [6] | Potency [19] | Potency [7] | Potency [11] | Potency [12] | Potency [8] | Potency [13] | Potency [14] | Potency [15] | Potency [9] | Potency [10]

C[N+](C)(C)CC(=O)[O-]
inactive: Potency [1] | Potency [2] | Potency [3] | Potency [4] | Potency [5] | Potency [6] | Potency [7] | Potency [12] | Potency [20] | Potency [8] | Potency [13] | Potency [14] | Potency [15] | Potency [9] | Potency [10]

CN(C)c1nc(=O)n(C2CCCCC2)c(=O)n1C
inactive: Potency [1] | Potency [2] | Potency [4] | Potency [5] | Potency [6] | Potency [7] | Potency [11] | Potency [12] | Potency [20] | Potency [8] | Potency [13] | Potency [14] | Potency [15] | Potency [9] | Potency [10]

Cc1cc(Cl)ccc1N=CN(C)C
inactive: Potency [1] | Potency [2] | Potency [3] | Potency [4] | Potency [5] | Potency [6] | Potency [7] | Potency [8] | Potency [9] | Potency [10]

CC(C)(c1ccccc1)c1ccc(O)c(C(C)(C)c2ccccc2)c1
60.6 µM (active) and inactive: Potency [9]
active: Potency [1] 21.7 µM and 24.5 µM | Potency [2] 21.5 µM and 9.69 µM | Potency [3] 15.2 µM and 8.63 µM | Potency [4] 13.6 µM and 9.69 µM | Potency [5] 48.5 µM and 49 µM | Potency [7] 13.6 µM and 12.2 µM | Potency [11] 15.2 µM and 13.7 µM | Potency [12] 1.52 µM | Potency [8] 54.9 µM | Potency [10] 60.6 µM
